High-throughput results as filed in PubChem BioAssay.
GLP-1R inv ag – acts as inverse agonist at human GLP-1 receptor | Potency, µM (titrated, usually from 38.3 µM), for the others: at the top dose activity change, negative = inhibition, most hits filed as inhibitors | HEK293 GLP-1R CRE-luciferase, luminescence, 24 h; GLP-1R form is constitutively active | hit rate 1.6% among 410,000 | P43220; further: potency means the concentration at half of the fitted maximal effect; on the % scale 0 is the no-effect control and ±100 the full control effect; nearly all actives have a fitted effect of over 55% in size
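HEK293 cells stably co-expressing a cAMP-responsive luciferase reporter and constitutively active GLP-1R were seeded, incubated 12 h, then exposed to compounds for 24 h at 37 C. Luminescence was read 12 min after detection reagent; inverse agonists lower signal.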
GLP1R cytotox – cytotoxicity counter-screen for GLP-1 receptor inverse agonists. hit rate 0.13% among 410,000. AID 624418. Potency, µM (highest dose often 38.3 µM), for the others: at the top dose activity change, negative = inhibition, hits mostly inhibitors. HEK293 cAMP-luciferase reporter cells, luminescence, 24 h;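 further: loss of luciferase light is scored as toxicity; potency means the concentration at half of the fitted maximal effect; on the % scale 0 is the no-effect control and ±100 the full control effect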
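A 23 nL compound transfer followed 12 hours of cell culture at 37 deg C; exposure then lasted 24 hr. Luciferase assay detection reagent was dispensed and plates read for luminescence after a 12 min room-temperature wait.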
DRD3 antagonist – D3 dopamine receptor (human) antagonism | P35462 | D3R cells, DiscoveRx beta-arrestin luminescence, antagonist mode; hits give low values | hit rate 2.5% among 360,000 | max response, negative = inhibition, %; in the data active means max response below about -50%; inconclusive means no clear call, values can overlap the other calls; further: on the % scale 0 is the no-effect control and ±100 the full control effect
Target sequence (P35462 whole entry, looked up): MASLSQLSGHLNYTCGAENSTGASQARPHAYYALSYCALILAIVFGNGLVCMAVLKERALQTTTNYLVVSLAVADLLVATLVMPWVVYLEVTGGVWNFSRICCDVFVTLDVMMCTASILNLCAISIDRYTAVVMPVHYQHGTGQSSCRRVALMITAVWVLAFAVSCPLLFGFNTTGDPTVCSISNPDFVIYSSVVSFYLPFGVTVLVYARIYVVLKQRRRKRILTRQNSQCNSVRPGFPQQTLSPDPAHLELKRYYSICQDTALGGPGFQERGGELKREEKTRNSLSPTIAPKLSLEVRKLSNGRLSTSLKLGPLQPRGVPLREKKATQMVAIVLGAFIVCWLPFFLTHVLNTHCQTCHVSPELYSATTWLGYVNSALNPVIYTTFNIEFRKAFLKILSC
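Cells plated overnight at 1500 cells/well, then exposed to library compounds with dopamine controls for 90 minutes at 37 degrees C. DiscoveRx reagent added for 30–60 minutes at room temperature; luminescence read, quantitative HTS format.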
ClpP mod – qHTS Assay for Activators of ClpP; hit rate 1.9% among 340,000; AID 651965, 2013; ATP-dependent Clp protease proteolytic subunit (Bacillus subtilis (strain 168)), P80244; purified B. subtilis ClpP, FRET peptide cleavage, 20 min; Potency, µM (doses to about 57.5 µM), for inactives: at the top dose activity change, negative = active; active means well fitted falling curve with a large enough effect; inconclusive means small, poorly fitted or top-dose-only effect; inactive means no such curve, though single readings can be large or run the other way; further: potency means the concentration at half of the fitted maximal effect; the source files actives as falling curves though it sought activators and does not explain the sign; nearly all actives have a fitted effect of over 65% in size
Target sequence (P80244 whole entry, looked up): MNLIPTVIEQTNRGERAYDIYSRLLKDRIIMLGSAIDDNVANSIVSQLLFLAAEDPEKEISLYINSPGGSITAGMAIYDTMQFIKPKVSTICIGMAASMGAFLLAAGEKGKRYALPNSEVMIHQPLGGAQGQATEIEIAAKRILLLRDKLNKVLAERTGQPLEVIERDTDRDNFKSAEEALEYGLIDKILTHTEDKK
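FRET quenching reversal measured ClpP activation: 10 microg/mL B. subtilis ClpP at pH 8 with the FRET-FV decapeptide, read at 430 nm after 320 nm excitation. The 20-min minus 0-min signal was scaled between DMSO/no-enzyme wells and ADEP (5.8 microM final).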
GLP-1R agonist – agonists of human GLP-1 receptor. P43220. HEK293 GLP-1R CRE-luciferase, luminescence, 4-6 h; cells express a hypersensitive GLP-1R form. Potency, µM (series often up to 45.6 µM), without a hit: at the top dose activation, hits mostly activators. hit rate 0.007% among 380,000; further: potency means the concentration at half of the fitted maximal effect; % of control where 0% means no effect
DRD3 agonist – agonists of human D3 dopamine receptor | P35462 | D3R DiscoveRx beta-arrestin cells, luminescence, 90 min | max activation, % | hit rate 0.58% among 410,000; in the data active means max activation above about 30%; further: 0% is about no effect
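Cells at 1500/well, incubated overnight, then treated with pinned compounds (dopamine as control) for 90 min at 37 degrees C. DiscoveRx reagent added for 30 - 60 minutes at room temperature; luminescence read.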
An asterisk follows results filed as active; [ ] = another dose, or the depositor's remark. In the library only some 5.7% were active in any assay of this set; here they are far more common. Unless noted, the call rests on the fitted dose curve; in most records, active means well fitted curve in the direction sought with a large enough effect; inconclusive means small, poorly fitted or top-dose-only effect, or another doubt; inactive means no such curve, though single readings can be large; an effect the other way counts as inactive or inconclusive.

What do the screens show for `CCCCCCc1cc2cc(-c3nnc(-c4ccccc4OC)o3)c(=O)oc2cc1O`?
GLP-1R inv ag: inconclusive; GLP1R cytotox: 388%; DRD3 antagonist: 72; ClpP mod: 0%; GLP-1R agonist: -1%; DRD3 agonist: 37*

Results for CCCc1sc(N/N=C/c2ccccn2)nc1-c1ccc(F)cc1 ?
GLP-1R inv ag: inconclusive; GLP1R cytotox: inconclusive; DRD3 antagonist: 5; ClpP mod: -2%; GLP-1R agonist: -6%; DRD3 agonist: 2

Results for CC(C)(C)OC(=O)N(CCc1ccccc1)Cc1ccc(OCc2cccc(NC(=O)C3CC3)c2)cc1 ?
GLP-1R inv ag: 7.9µM*; GLP1R cytotox: 9%; DRD3 antagonist: 86; ClpP mod: -1%; GLP-1R agonist: -3%; DRD3 agonist: 8

Results for COc1ccc2c(c1)O[C@H](c1ccc3c(c1)OCO3)[C@@H](O)C2=O ?
GLP-1R inv ag: -6%; GLP1R cytotox: 7%; DRD3 antagonist: -15; ClpP mod: 2%; GLP-1R agonist: 20%; DRD3 agonist: 4

Results for O=C(NC(=S)Nc1ccc(CN2CCOCC2)cc1)c1ccc([N+](=O)[O-])cc1 ?
GLP-1R inv ag: -19%; GLP1R cytotox: -8%; DRD3 antagonist: -50*; ClpP mod: -1%; GLP-1R agonist: -1%; DRD3 agonist: -7

How did COc1cccc(N2CCN(C(=O)CN3CCSc4ccccc43)CC2)c1 do in these assays?
GLP-1R inv ag: inconclusive; GLP1R cytotox: 2%; ClpP mod: -2%; GLP-1R agonist: -1%; DRD3 agonist: 3

How did CCS(=O)(=O)c1c([N+](=O)[O-])ncn1C do in these assays?
GLP-1R inv ag: -5%; GLP1R cytotox: -30%; DRD3 antagonist: -19; ClpP mod: 2%; GLP-1R agonist: -5%; DRD3 agonist: 0

How did Cc1ccc(NCc2ccccc2O)cc1 do in these assays?
GLP-1R inv ag: 0%; GLP1R cytotox: 0%; DRD3 antagonist: 20; ClpP mod: -1%; GLP-1R agonist: 10%; DRD3 agonist: 12

Results for O=C(c1ccc2c3c(cccc13)CC2)C1CCCN(Cc2ccncc2)C1 (centres undefined) ?
GLP-1R inv ag: inconclusive; GLP1R cytotox: 17%; DRD3 antagonist: -53*; ClpP mod: -14%; GLP-1R agonist: 12%; DRD3 agonist: -16

What do the screens show for `Oc1ccc(-c2c(-c3ccsc3)sc3ccccc23)cc1`?
GLP-1R inv ag: 28%; GLP1R cytotox: -10%; DRD3 antagonist: 39; ClpP mod: -16%; GLP-1R agonist: 12%; DRD3 agonist: 36*

How did CC1(C(=O)NCc2ccccc2)CSCC(=O)N1Cc1cccc(F)c1 (centres undefined) do in these assays?
GLP-1R inv ag: 12%; GLP1R cytotox: 0%; DRD3 antagonist: 7; ClpP mod: 0%; DRD3 agonist: 7

Results for Cc1ccc(Cl)cc1N1CCN(C(=O)c2c(C)oc3ncnc(N4CCOCC4)c23)CC1 ?
GLP-1R inv ag: -7%; GLP1R cytotox: -3%; ClpP mod: 0%; DRD3 agonist: -5

What do the screens show for `COc1ccc(S(=O)(=O)N2CCCc3ccccc32)cc1[N+](=O)[O-]`?
GLP-1R inv ag: 11µM*; GLP1R cytotox: -13%; DRD3 antagonist: -8; ClpP mod: 0%; GLP-1R agonist: 22%; DRD3 agonist: -4

What do the screens show for `CN1CCN(C(CNC(=O)C(=O)Nc2ccccc2)c2ccc3c(c2)OCO3)CC1` (centres undefined)?
GLP-1R inv ag: -12%; GLP1R cytotox: 1%; ClpP mod: 0%; DRD3 agonist: 5

What do the screens show for `O=C1c2ccccc2C2(c3ccccc3)N1CCN2C(=O)C(Cl)(Cl)Cl` (centres undefined)?
GLP-1R inv ag: inconclusive; GLP1R cytotox: -4%; DRD3 antagonist: -16; ClpP mod: -1%; GLP-1R agonist: 13%; DRD3 agonist: 1

How did COc1cc2nc(NC3CCN(C)CC3)nc(N3CCCN(C)CC3)c2cc1OC do in these assays?
ClpP mod: 4%

Results for COc1ccc(S(=O)(=O)c2c(N)n(Cc3ccco3)c3nc4ccccc4nc23)cc1 ?
GLP-1R inv ag: 49%; GLP1R cytotox: 41%; DRD3 antagonist: -71*; ClpP mod: 16µM*; GLP-1R agonist: 3%; DRD3 agonist: -4

Results for CCOC(=O)C1CCCN(C(=O)c2ccc3c(c2)N(Cc2cccc(Cl)c2)C(=O)c2ccccc2S3(=O)=O)C1 (centres undefined) ?
GLP-1R inv ag: -14%; GLP1R cytotox: 0%; ClpP mod: -3%; DRD3 agonist: 9

How did Cc1c(Cl)cccc1NC(=S)NC1CCN(Cc2ccccc2)CC1 do in these assays?
GLP-1R inv ag: inconclusive; GLP1R cytotox: -22%; DRD3 antagonist: -72*; ClpP mod: -2%; GLP-1R agonist: -6%; DRD3 agonist: -13

What do the screens show for `O=C(Cc1ccccc1)Nc1cccc(-c2nc3ncccc3o2)c1`?
GLP-1R inv ag: -8%; GLP1R cytotox: inconclusive; DRD3 antagonist: -14; ClpP mod: 28µM*; GLP-1R agonist: 11%; DRD3 agonist: 2

Results for CCCCCCOC(=O)C(C#N)c1nc2ccccc2nc1N1CCOCC1 (centres undefined) ?
GLP-1R inv ag: 5%; GLP1R cytotox: -12%; DRD3 antagonist: 6; ClpP mod: -1%; GLP-1R agonist: -7%; DRD3 agonist: 1

Results for COc1ccc(C[C@@H]2CN3C(=NC[C@@H]3C)N2C[C@H](C)NC(=O)c2ccc(C)c(Br)c2)cc1 ?
GLP-1R inv ag: inconclusive; GLP1R cytotox: -47%; DRD3 antagonist: -22; ClpP mod: -1%; GLP-1R agonist: -1%; DRD3 agonist: -32

How did Cc1c(C(=O)C(=O)N2CCN(C)CC2)c2ccccc2n1C do in these assays?
GLP-1R inv ag: -6%[0.307 µM]; GLP1R cytotox: -5%[0.307 µM]; DRD3 antagonist: -14; ClpP mod: 13µM*; GLP-1R agonist: -3%; DRD3 agonist: 0

Results for O=C(CN1CCc2ccccc2C1)Nc1ccc(Br)cc1 ?
GLP-1R inv ag: -3%; GLP1R cytotox: 1%; DRD3 antagonist: -52*; ClpP mod: -4%; GLP-1R agonist: 10%; DRD3 agonist: -3

What do the screens show for `Cc1cccc(C)c1N1CCN(C(=O)c2ccc3c(c2)OCO3)CC1`?
GLP-1R inv ag: 10µM*; GLP1R cytotox: 11%; DRD3 antagonist: -21; ClpP mod: -2%; GLP-1R agonist: -2%; DRD3 agonist: -4

How did Clc1ccc2nc(CN3CCCCC3)cn2c1 do in these assays?
GLP-1R inv ag: 2%; GLP1R cytotox: -17%; DRD3 antagonist: inconclusive; ClpP mod: -10%; GLP-1R agonist: 1%; DRD3 agonist: -28

What do the screens show for `COC(=O)c1c(NC(=O)c2cc3nc(-c4ccc(OC)cc4)cc(C(F)(F)F)n3n2)sc2c1CCCC2`?
GLP-1R inv ag: 6%; GLP1R cytotox: -8%; ClpP mod: 28µM*; DRD3 agonist: -13

Results for Oc1cccc(C=Nc2cccc3ccccc23)c1O ?
GLP-1R inv ag: 31%; GLP1R cytotox: inconclusive; DRD3 antagonist: -75*; GLP-1R agonist: -3%; DRD3 agonist: 0
